Out of some 65,000 compounds screened, about 3,600 (5.5%) were called active.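 How the source made its calls: active means at 10 µM, mean starting fluorescence two-fold or more over control wells; inactive means the rest.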 This excerpt belongs to a sample that is enriched for actives.
Assay: intrinsic fluorescence of library compounds, ex339/em460 – biochemical, MLSMR library, data from DPM-DC assay, artefact control, profiling panel (AID 709);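 further: signal is the first read of a kinetic run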
Conditions: compound autofluorescence, ex339/em460 nm, NADH buffer; at 10 µM; stronger effect = higher value; 1 = no-compound wells, NADH background

Fluorescence fold increase, inactive:
O=C(COc1ccccc1)NCCc1nc2ccccc2[nH]1 1.13, CC1CCN(C(=O)CSc2ccc3nnc(-c4cccc(F)c4)n3n2)CC1 1.4, CC1(C)CN=C(N2CCN(c3ncnc4sc5c(c34)CCCC5)CC2)S1 1.03, Cc1ccccc1NC(=O)NCc1ccco1 1.12, Cc1occc1C(=O)Nc1nnc(C2CCCCC2)s1 1.04, CC1CN(C(=O)c2ccc3c(c2)OCO3)OC(c2ccccc2)O1 (stereo unspecified) 1.07, CCCOc1ccc(-c2nc(N)n[nH]2)cc1 1.14, O=C(NCc1cccs1)c1ccc2c(c1)ncn2C1CCCC1 1.03, CN(C(=O)C1CCOC1)c1nnc(-c2cccnc2)s1 (stereo unspecified) 1.03, NC(=O)C1CCN(C2OC(=O)c3ccccc32)CC1 (stereo unspecified) 1.08, CCOC(=O)N1CCN(C(=O)c2cc3c(-c4ccc(Cl)cc4)nn(C)c3s2)CC1 1.19, CS(=O)(=O)N(CC(=O)NCc1ccco1)c1ccc2c(c1)OCO2 1.14, Cn1c(COc2ccc(Cl)cc2)nc2ccccc2c1=O 1.18, C=CCNc1nnc(C)c2ccccc12 1.09, O=C(NCc1ccc(Cl)c(Cl)c1)c1cccnc1 0.91, Fc1ccc2[nH]c3c(N4CCSCC4)ncnc3c2c1 1.68, O=C(NCc1ccccn1)Nc1ccc(F)cc1 1.14, CCCC(=O)N1c2ccccc2NC2=C(C(=O)CCC2)C1c1ccc(F)cc1 (stereo unspecified) 1.08, CCCS(=O)(=O)N1CCC(C(=O)NCCc2ccc(OC)c(OC)c2)CC1 1.09, Cc1nc(SCC(=O)Nc2cc(C)on2)c2c(C)c(C)sc2n1 1.11, Cc1ccc(Oc2nc3ccccc3n3c(C)nnc23)cc1 1.08, CC(C)(C)c1nc(NCC2CCCO2)c2nnn(Cc3ccccc3)c2n1 (stereo unspecified) 1.16, CCOC(=O)N1CCN(C(=O)c2n[nH]c(=O)c3ccccc23)CC1 1.04, COc1ccc(NC(=O)CN2CCN(S(=O)(=O)c3ccc(F)cc3)CC2)cc1Cl 1.01, Cc1cn(C2C=CC(CO)O2)c(=O)[nH]c1=O (stereo unspecified) 1.07, COc1cc(-n2c(C)nc3cc(C(=O)NCc4ccco4)ccc32)cc(OC)c1OC 1.09, CC(=O)OCc1cc2cc(C)ccc2[nH]c1=O 1.43, COc1ccc2nc(NC3=NCN(CC4CCCO4)CN3)nc(C)c2c1 (stereo unspecified) 1.66, CC(Sc1nc2ccccc2c(=O)n1Cc1ccco1)C(=O)c1ccccc1 (stereo unspecified) 1.1, O=S(=O)(O)CCN1CCOCC1 1.15, CC(C)C(NC(=O)c1cccc(S(=O)(=O)N2CCOCC2)c1)C(=O)NCCc1ccccn1 (stereo unspecified) 1.06, COc1ccccc1NC1=NC(c2ccc(Cl)cc2)N=C(N)N1 (stereo unspecified) 1.03, Cn1c(CNc2nc(-c3ccccc3)cs2)nnc1SCC(=O)c1ccccc1 1.05, CCC(c1nnnn1Cc1ccccc1)N(Cc1cc2cc(OC)ccc2[nH]c1=O)CC1CCCO1 (stereo unspecified) 1.46, COc1ccc(-c2nc(CS(=O)CC(=O)NCc3ccccn3)c(C)o2)cc1 (stereo unspecified) 1, O=C(O)C1CCN1C1CCCCC1 (stereo unspecified) 0.88, COc1ccc(-n2nc3c(c2NC(=O)Cc2cccc(C)c2)CS(=O)C3)cc1 (stereo unspecified) 1.15, COc1ccc(N2CCN(C(c3cc4ccc(C)cc4[nH]c3=O)c3nnnn3C3CCCC3)CC2)cc1 (stereo unspecified) 1.25, CCOC(=O)c1cc2n(c1C)-c1ccccc1C2=O 1.02, COc1ccc(C2CC(c3ccc(C)cc3)Nc3ncnn32)cc1 (stereo unspecified) 1.03, CSc1nc(C)nc2c1c(=O)n(C)c(=O)n2C 1.11, COC(=O)C1C(=O)CC(C)(O)C(C(=O)OC)C1c1ccc2c(c1)OCO2 (stereo unspecified) 1.09, Cc1nn(Cc2ccccc2)c(Cl)c1C(=O)OC1CCOC1=O (stereo unspecified) 1.07, CCC(=O)Nc1ccc(C(=O)Nc2ccc3c(c2)C(=O)N(CC2CCCO2)C3=O)cc1 (stereo unspecified) 1.59, COc1ccc(N2C(=O)c3cccc4cccc(c34)C2=O)nn1 1.57, O=c1c2ccccc2oc2nc(C3CCCCC3)n(Cc3ccco3)c(=O)c12 1.14, CC(C)C(=O)N1c2ccccc2NC2=C(C(=O)CCC2)C1c1ccc(N(C)C)cc1 (stereo unspecified) 1.05, C=C(C)c1cccc(C(C)(C)NC(=O)N2CCN(c3ncccn3)CC2)c1 1.1, CCCCn1nnnc1NCc1cc(OC)c(OC)c(OC)c1 1.07, Cc1cc(C)c2c(c1)c(C)cc1nnc(SCC(=O)NCc3ccco3)n12 1.45, CN(C(=O)c1ccno1)c1nnc(-c2cccnc2)s1 1.68, O=C(O)c1ccc(NC(=O)C2CCCCC2)cc1 1.11

Fluorescence fold increase, active:
CCOC(=O)N1CCN(C(=O)c2cc3c(ccc4ccccc43)oc2=O)CC1 3.93, O=c1[nH][nH]c(=O)c2cc(N3CCCC3)ccc12 2.65, NC(=O)COc1ccc2c3c(c(=O)oc2c1)CCCCC3 3.71, C=CCn1c(N)c(S(=O)(=O)c2cccs2)c2nc3ccccc3nc21 3.9, COc1cccc(-n2cc3c(c2-c2ccccc2)c(=O)n(C)c(=O)n3C)c1 2.35, COc1ccc2nc(N3CCCC(O)C3)c(C#N)cc2c1 (stereo unspecified) 2.58, Cc1cc(C)c2c(n1)nn1c(-n3ccnc3)cc(C)nc21 3.27, COc1ccc(-n2ncc3c(N4CCc5ccccc54)ncnc32)cc1 3.76, Cc1ccc(S(=O)(=O)C(C#N)c2nc3ccccc3nc2N2CCCC2)cc1C (stereo unspecified) 2.44, COC(=O)c1cnn2c(C(F)(F)F)cc(-c3ccco3)nc12 2.46, CCOC(=O)c1[nH]c2ccc(OC)cc2c1NC(=O)CCN1CCN(Cc2ccccc2)CC1 2.37, CCOc1ccc2[nH]c(=O)c(C(c3nnnn3CCOC)N3CCOCC3)cc2c1 (stereo unspecified) 5.03, COc1ccc(-n2ncc3c(N4CCCc5ccccc54)ncnc32)cc1 2.48, Cc1ccc(OCC(=O)Nc2ccc(-c3nc4ncccc4o3)cc2)cc1 3.7

— PubChem BioAssay AID709 (SRMLSC, 2007)
